Experimental data reported in PubChem BioAssay (NCI).
“And” between values parts separate entries of the source, which are not always exact repeats. Identical values can stand only once. About 83,000 compounds went through this panel and 20% of them were active in at least one assay; those are over-represented in the sample as a whole.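 Cell lines were cultured in 96-well plates, exposed to a single compound concentration, and assessed for percent growth 48 hours later.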 Unmarked numbers belong to inactive results. The source made the active and inactive calls. The calls were made as follows: active = growth percent below 10; inactive = the rest.

Legend:
Test in all cases: NCI-60 one-dose screen, 48 h (100 = growth as untreated, 0 = no growth, -100 = all killed)
[1] = test system: DU-145 prostate
[2] = test system: K-562 leukemia
[3] = test system: MALME-3M melanoma
[4] = test system: MDA-MB-231 breast
[5] = test system: RXF 393 renal
[6] = test system: SF-268 CNS
[7] = test system: SF-295 CNS
[8] = test system: SF-539 CNS
[9] = test system: UACC-257 melanoma
[10] = test system: M14 melanoma

Structure (SMILES): CC(=O)O[C@H]1C(=O)[C@@]2(C)[C@H]([C@H](OC(=O)c3ccccc3)[C@]3(O)C[C@H](OC(=O)[C@H](O)[C@@H](NC(=O)c4ccccc4)c4ccccc4)C(C)=C1C3(C)C)[C@]1(OC(C)=O)CO[C@@H]1C[C@@H]2O
- growth ([1]; 0.01 µM): -35.7% (active)
- growth ([1]; 2.5 µM): -5.74% (active)
- growth ([1]; 5 µM): -7.54% (active)
- growth ([2]; 0.01 µM): 10.7%
- growth ([2]; 2.5 µM): 5.83% (active)
- growth ([2]; 5 µM): 6.14% (active)
- growth ([3]; 0.01 µM): 52.3%
- growth ([3]; 2.5 µM): 51.7%
- growth ([3]; 5 µM): 61.6%
- growth ([4]; 0.01 µM): 49.4%
- growth ([4]; 2.5 µM): -6.11% (active)
- growth ([4]; 5 µM): 2.87% (active)
- growth ([5]; 0.01 µM): 1.22% (active)
- growth ([5]; 2.5 µM): -29.4% (active)
- growth ([5]; 5 µM): -25.8% (active)
- growth ([6]; 0.01 µM): 42.1%
- growth ([6]; 2.5 µM): 27.2%
- growth ([6]; 5 µM): 29.5%
- growth ([7]; 0.01 µM): 55.9%
- growth ([7]; 2.5 µM): 2.61% (active)
- growth ([7]; 5 µM): 3.25% (active)
- growth ([8]; 0.01 µM): -15.1% (active)
- growth ([8]; 2.5 µM): -28.7% (active)
- growth ([8]; 5 µM): -33.8% (active)
- growth ([9]; 0.01 µM): 14.6%
- growth ([9]; 2.5 µM): 48.7%
- growth ([9]; 5 µM): 59.6%
- growth ([10]; 2.5 µM): -1.65% (active)
- growth ([10]; 5 µM): 19.5%
- growth ([10]; 10 µM): 24.9% and 24.5%

Structure (SMILES): S=P(N1CC1)(N1CC1)N1CC1
- growth ([1]; 100 µM): -0.811% (active)
- growth ([2]; 100 µM): 43.4%
- growth ([3]; 100 µM): 82%
- growth ([4]; 100 µM): 101%
- growth ([5]; 100 µM): 14.4%
- growth ([6]; 100 µM): 36.5%
- growth ([7]; 100 µM): 14.3%
- growth ([8]; 100 µM): -8.76% (active)
- growth ([9]; 100 µM): 37.2%
